Measurements reported in PubChem BioAssay (NCATS).
Results filed as inconclusive are left out. Calls of active or inactive are those of the source. Calls come from the whole dose curve; as a rule, active = well fitted curve in the direction sought with a large enough effect; inconclusive = small, poorly fitted or top-dose-only effect, or another doubt; inactive = no such curve, though single readings can be large or run the other way.

assay: Cytometric Cell-Based qHTS for Inhibitors of the mTORC1 Signaling Pathway in MEF (Tsc2-/-, p53-/-) Cells (AID 2660); conditions: mTORC1 pathway cytometry; series mostly up to 38.3 µM;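 note: Tsc2 and p53 null MEFs carrying empty vector with compound for 24 h; percent of cells above a phospho-rpS6 to PI ratio cutoff in each well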
From the text: NIH Molecular Libraries Probe Production Centers Network [MLPCN]
NIH Chemical Genomics Center [NCGC]
Assay Submitter (PI): Blenis, John; Hoffman, Greg; Harvard University
NCGC Assay Overview: The mammalian target of rapamycin (mTOR) is an intracellular serine/threonine kinase Aberrant regulation of mTOR signaling plays a causative role in a number of human diseases, including cancer, benign tumors such as lymphangioleiomyomatosis (LAM) and Tuberous Sclerosis Complex (TSC), and metabolic diseases such as diabetes and obesity. This project aims to identify inhibitors of ribosomal protein S6 (rpS6) phosphorylation. The phosphorylation of rpS6 is a key event downstream of mTOR activation. The assay uses a phospho-specific antibody of phospho-rpS6 to detect inhibitors of mTOR activation. Mutations in the Tsc1 and Tsc2 genes are the underlying genetic lesions responsible for TSC, causing constitutive activation of the mTORC1 pathway and leading to profound effects on cell metabolism. Aberrant metabolism in cancer has recently received significant attention as a target to develop therapeutic agents in the treatment of cancer.1 As Tsc2-/- cells have lost the ability to respond to energy and growth factor deprivation, these cells are unable to properly down regulate cellular biosynthetic processes in response to metabolic stress, and are thus extremely sensitive to glucose deprivation-induced death.2 A central goal of this project is to explore the unique cell survival and metabolic properties of cells with Tsc1 or Tsc2 by screening for compounds that selectively target the Tsc2-/- MEFs by screening both Tsc2-/- and WT MEF cell lines. We hope to better understand these aspects of TSC physiology in order to exploit them for therapeutic benefit.
NCGC Acumen Assay Protocol Summary:
For quantitative high throughput analysis of mTORC1 signaling, we developed a cell-based assay for immuno-fluorescence based detection of rpS6 phosphorylation on the Acumen Explorer that will be used a platform for the primary small molecule screen. Mouse embryonic fibroblasts (MEFs) are cultured in 1536-well plates using DMEM + 10% FBS. Twenty-four hrs after plating, test compounds (solubilized in DMSO) are delivered and incubated with the cells for 24 hrs at 37 degree Celsius. Following the incubation, media with compound is aspirated and the cells are fixed in 4% paraformaldehyde (PFA) containing PBS + 0.2% TX-100. Next, PFA is aspirated, cells are washed two times with PBS plus 0.2% TX-100 and the cells are blocked for 1 hr at room temperature (blocking buffer: LiCOR Blocking Buffer plus 0.2% TX-100). This is followed by aspiration and staining with Alexa-488 conjugated-phospho-rpS6 Ser235/236 antibody for 2 hours at room temperature (Cell Signaling Technology # 4803, 1:50 dilution in blocking buffer). Cells are washed two times with PBS plus 0.2% TX-100, and stained with 10 uM propidium iodide (PI) for 20-25 minutes for cell number measurement (1:500 dilution of Hoescht staining is also added for IN Cell imaging). The plates are scanned on the Acumen Explorer laser scanning instrument (TTP Labtech) using the 488nm laser for simultaneous excitation of the Alexa-488 and PI. The fluorescence emission from the Alexa-488 conjugated rpS6 phospho-235/236 antibody staining is selected using a […] band pass filter. Fluorescence emission from the PI stain is selected using a 575-640 nm band pass filter. The normalized phospho-S6 staining is calculated as the ratio of the integrated Alexa 488 intensity divided by the integrated PI intensity for the single concentration rapamycin control (7.5 nM) and DMSO columns. […] Inhibition of the pathway is defined based on the normalized phospho-S6 intensity in rapamycin treated cells. […]

| SMILES | outcome |
| --- | --- |
| NC(Cc1ccc(Cl)cc1)C(=O)O (stereo not given) | inactive |
| COc1ccc(CN(CCN(C)C)c2ccccn2)cc1 | inactive |
| CC(=O)OC(C)C[N+](C)(C)C (stereo not given) | inactive |
| c1cnc(N2CCN(Cc3ccc4c(c3)OCO4)CC2)nc1 | inactive |
| Cc1nc2c([nH]1)c(=O)n(C)c(=O)n2Cc1ccco1 | inactive |
| COc1ccc2c(c1OC)C(=O)O[C@@H]2[C@H]1c2c(cc3c(c2OC)OCO3)CCN1C | inactive |
| CCc1c(C)[nH]c2c1C(=O)C(CN1CCOCC1)CC2 (stereo not given) | inactive |
| CCN(CC)CCOCCOC(=O)C1(c2ccccc2)CCCC1 | inactive |
| Cc1ccc(Cl)c(Nc2ccccc2C(=O)O)c1Cl | inactive |
| CC(C)NNC(=O)c1ccncc1 | inactive |
| CCOC(=O)c1cnc2c(cnn2CC)c1NN=C(C)C | inactive |
| CCN(CC)CC(=O)Nc1c(C)cccc1C | inactive |
| N[C@@H](COP(=O)(O)O)C(=O)O | inactive |
| COC(=O)[C@@H](N)Cc1ccc(O)c(O)c1 | inactive |
| CN(C)C(=O)Oc1ccc[n+](C)c1 | inactive |
| O=C(O)CN(CCOCCOCCN(CC(=O)O)CC(=O)O)CC(=O)O | inactive |
| C(=C\c1ccccc1)/CN1CCN(C(c2ccccc2)c2ccccc2)CC1 | inactive |
| CN(C)C/C=C(/c1ccc(Br)cc1)c1cccnc1 | inactive |
| C[C@]12CC[C@@H]3c4ccc(O)cc4C[C@@H](CCCCCCCCCS(=O)CCCC(F)(F)C(F)(F)F)[C@H]3[C@@H]1CC[C@@H]2O (stereo not given in full) | inactive |
| COC(=O)[C@H]1[C@H]2C[C@@H]3c4[nH]c5cc(OC)ccc5c4CCN3C[C@H]2C[C@@H](OC(=O)c2cc(OC)c(OC)c(OC)c2)[C@@H]1OC | inactive |

| SMILES | outcome |
| --- | --- |
| CN(C)CCCN1c2ccccc2Sc2ccc(C(F)(F)F)cc21 | inactive |
| COc1ccc(CCN(C)CCCC(C#N)(c2cc(OC)c(OC)c(OC)c2)C(C)C)cc1OC (stereo not given) | inactive |
| CN(C(=O)CCCOc1ccc2[nH]c(=O)ccc2c1)C1CCCCC1 | inactive |
| O=C1CC2(CCCC2)CC(=O)N1CCCCN1CCN(c2ncccn2)CC1 | inactive |
| CCN(Cc1ccncc1)C(=O)C(CO)c1ccccc1 (stereo not given) | inactive |
| C[C@]12CCC(=O)C=C1CC[C@@H]1[C@@H]2C(=O)C[C@@]2(C)[C@H]1CC[C@]2(O)C(=O)CO | inactive |
| CCCN(CCC)C(=O)C(CCC(=O)O)NC(=O)c1ccccc1 (stereo not given) | inactive |
| COc1cc(C(=O)OCCCN2CCCN(CCCOC(=O)c3cc(OC)c(OC)c(OC)c3)CC2)cc(OC)c1OC | inactive |
| Cc1ccc(/C(=C\CN2CCCC2)c2ccccn2)cc1 | inactive |
| CCCN1C[C@H](CSC)C[C@@H]2c3cccc4[nH]cc(c34)C[C@H]21 | inactive |
| CCCCNC(=O)NS(=O)(=O)c1ccc(C)cc1 | inactive |
| c1ccc2c(c1)CCCC2C1=NCCN1 (stereo not given) | inactive |
| O=C(CCNNC(=O)c1ccncc1)NCc1ccccc1 | inactive |
| Cc1nc2ccccn2c(=O)c1CCN1CCC(C(=O)c2ccc(F)cc2)CC1 | inactive |
| CN(C)[C@@H]1C(=O)C(C(N)=O)=C(O)[C@@]2(O)C(=O)C3=C(O)c4c(O)ccc(Cl)c4[C@@H](O)[C@H]3C[C@@H]12 | inactive |
| CC(=O)Nc1nnc(S(N)(=O)=O)s1 | inactive |
| CC1=C(C)C(=O)C(CCCCC#CCCCC#CCO)=C(C)C1=O | inactive |
| O=C(CCCN1CCC(O)(c2cccc(C(F)(F)F)c2)CC1)c1ccc(F)cc1 | inactive |
| CN1CCN(C2=Nc3ccccc3Oc3ccc(Cl)cc32)CC1 | inactive |
| CCNC(=O)N1CCN(CCCC(c2ccc(F)cc2)c2ccc(F)cc2)CC1 | inactive |
